Assay results reported in PubChem BioAssay.
Active and inactive are the calls of the source.

Columns and labels:
[1] = E. coli DRC41 culture turbidity changes, primary screen, E. coli filamentation inducer project, strain DRC41, OD650, 48 h (AID 1152);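 further: E. coli MC1000 strain DRC41 lacking acrAB efflux pump and sulA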; settings: E. coli DRC41 (acrAB sulA), higher = more signal, called active from +8 up or from −8 down
[2] = small-molecule binders of probe aLefty1, primary screen, biochemical, small-molecule microarray, 635/667 nm fluorescence (AID 1153); settings: higher = more signal;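 further: score merges spot fluorescence with signal-to-noise ratio from the scanned slide images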
[3] = PSAC antagonists in infected red cells, primary screen, cell-based, P. falciparum Indochina, OD700, 1 h (AID 1154); settings: P. falciparum Indochina infected RBC osmotic lysis, higher = more signal, called active from +8 up or from −8 down
[4] = PSAC antagonists in infected red cells, primary screen, cell-based, P. falciparum Indochina, OD700, 2 h (AID 1155);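 further: lysis reports solute entry through the parasite surface anion channel PSAC; channel blockers reduce lysis of infected cells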; settings: P. falciparum Indochina infected erythrocytes, osmotic lysis OD700; higher = more signal, called active from +8 up or from −8 down
[5] = osmotic lysis modulators in infected erythrocytes, primary screen, PSAC antagonist project, cell-based, P. falciparum Indochina, OD700, 3 h (AID 1156); settings: higher = more signal, called active from +8 up or from −8 down
[6] = PSAC antagonists in infected red cells, primary screen, cell-based, P. falciparum Indochina, OD700, 18 h (AID 1157); settings: P. falciparum Indochina infected erythrocytes, osmotic lysis OD700, 18 h; higher = more signal, called active from +8 up or from −8 down
[7] = modulators of S6 phosphorylation in cells, primary screen, cell-based, A549, cytoblot, luminescence, serum-stimulated (AID 1158); settings: A549 phospho-S6 cytoblot, 5 h, higher = more signal;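 further: serum-stimulated A549 lung adenocarcinoma cells; signal is phosphorylated S6 detected by cytoblot immunostaining with HRP secondary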
[8] = molecular target: NADPH oxidase 2 (Homo sapiens) (UniProt P04839); test: NOX2-dependent H2O2 signal modulators, primary screen, NOX inhibitor project, cell-based, HEK293-NOX2, PMA-stimulated, Amplex Red fluorescence (AID 1159); settings: 45 min, higher = more signal, called active from +8 up or from −8 down; further: test concentration not given here
Chain of NADPH oxidase 2 (Homo sapiens) (P04839 whole entry, looked up): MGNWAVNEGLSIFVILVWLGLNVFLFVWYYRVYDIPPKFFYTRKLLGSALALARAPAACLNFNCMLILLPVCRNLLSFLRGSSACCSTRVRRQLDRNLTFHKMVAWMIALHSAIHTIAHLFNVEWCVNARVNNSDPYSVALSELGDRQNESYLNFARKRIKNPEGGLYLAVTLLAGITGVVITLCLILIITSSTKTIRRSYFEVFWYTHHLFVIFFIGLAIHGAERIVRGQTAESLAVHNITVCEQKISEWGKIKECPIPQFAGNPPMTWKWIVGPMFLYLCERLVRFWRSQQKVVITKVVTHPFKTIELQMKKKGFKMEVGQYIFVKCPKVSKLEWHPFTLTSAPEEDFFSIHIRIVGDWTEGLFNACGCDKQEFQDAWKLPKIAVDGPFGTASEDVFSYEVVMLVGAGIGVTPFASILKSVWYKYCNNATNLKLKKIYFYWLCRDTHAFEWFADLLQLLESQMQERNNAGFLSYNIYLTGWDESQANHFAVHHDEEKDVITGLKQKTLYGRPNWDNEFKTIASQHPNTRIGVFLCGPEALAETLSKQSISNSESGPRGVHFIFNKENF

[9] = molecular target: NADPH oxidase 4 (Homo sapiens) (UniProt Q9NPH5); test: NOX4-dependent H2O2 signal modulators, primary screen, NOX inhibitor project, cell-based, HEK293-NOX4, tetracycline-induced, Amplex Red fluorescence (AID 1160); settings: 45 min, higher = more signal, called active from +8 up or from −8 down
Chain of NADPH oxidase 4 (Homo sapiens) (Q9NPH5 whole entry, looked up): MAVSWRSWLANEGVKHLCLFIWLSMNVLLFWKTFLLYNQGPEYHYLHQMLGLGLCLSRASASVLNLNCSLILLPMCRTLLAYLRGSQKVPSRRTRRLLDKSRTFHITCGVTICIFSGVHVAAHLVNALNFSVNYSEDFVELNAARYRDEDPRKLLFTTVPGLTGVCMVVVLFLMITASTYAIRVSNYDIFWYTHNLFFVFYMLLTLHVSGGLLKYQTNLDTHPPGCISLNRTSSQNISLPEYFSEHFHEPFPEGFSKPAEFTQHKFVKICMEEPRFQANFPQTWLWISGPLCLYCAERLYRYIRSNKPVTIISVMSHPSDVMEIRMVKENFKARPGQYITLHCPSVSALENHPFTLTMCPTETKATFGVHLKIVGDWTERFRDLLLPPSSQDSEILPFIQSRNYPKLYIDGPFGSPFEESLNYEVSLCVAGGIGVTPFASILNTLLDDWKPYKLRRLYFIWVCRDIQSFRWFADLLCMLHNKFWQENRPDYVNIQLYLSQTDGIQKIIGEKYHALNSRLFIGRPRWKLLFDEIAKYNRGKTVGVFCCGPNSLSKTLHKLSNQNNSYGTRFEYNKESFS

[10] = molecular target: NADPH oxidase 5 (Homo sapiens) (UniProt Q96PH1); test: NOX5-dependent H2O2 signal modulators, primary screen, NOX inhibitor project, cell-based, HEK293-NOX5, Amplex Red fluorescence (AID 1161); settings: HEK293-NOX5, ionomycin, 45 min, higher = more signal
Chain of NADPH oxidase 5 (Homo sapiens) (Q96PH1 whole entry, looked up): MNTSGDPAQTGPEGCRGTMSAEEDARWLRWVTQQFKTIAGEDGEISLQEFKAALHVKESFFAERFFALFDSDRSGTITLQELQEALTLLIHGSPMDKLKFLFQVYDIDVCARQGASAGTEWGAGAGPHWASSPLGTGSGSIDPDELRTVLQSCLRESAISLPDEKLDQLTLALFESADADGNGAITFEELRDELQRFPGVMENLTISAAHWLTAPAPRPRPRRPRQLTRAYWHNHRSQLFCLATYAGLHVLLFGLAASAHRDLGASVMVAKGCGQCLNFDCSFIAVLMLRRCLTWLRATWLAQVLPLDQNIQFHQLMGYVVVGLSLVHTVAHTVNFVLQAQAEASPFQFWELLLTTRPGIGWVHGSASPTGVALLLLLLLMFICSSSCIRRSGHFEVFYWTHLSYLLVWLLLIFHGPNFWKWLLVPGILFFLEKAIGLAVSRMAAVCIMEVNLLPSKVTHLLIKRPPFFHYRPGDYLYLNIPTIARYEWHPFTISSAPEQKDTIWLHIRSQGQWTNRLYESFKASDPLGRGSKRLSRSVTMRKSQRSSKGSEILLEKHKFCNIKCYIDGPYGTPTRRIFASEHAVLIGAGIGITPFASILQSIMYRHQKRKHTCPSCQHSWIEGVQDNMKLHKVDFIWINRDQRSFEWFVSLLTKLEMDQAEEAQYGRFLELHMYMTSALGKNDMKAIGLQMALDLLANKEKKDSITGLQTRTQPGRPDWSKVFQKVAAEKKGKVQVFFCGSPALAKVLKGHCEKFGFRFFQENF

[11] = A549 cell viability effects, profiling panel, calcein-AM fluorescence, 48 h, basal (AID 1162); settings: higher = more signal; further: test concentration not given here
[12] = adipocyte viability effects, profiling panel, cell-based, 3T3-L1 adipocytes, calcein-AM fluorescence, 48 h, basal (AID 1163); settings: 3T3-L1 adipocytes viability, higher = more signal; further: test concentration not given here
[13] = HepG2 cell viability effects, profiling panel, calcein-AM fluorescence, 48 h, basal (AID 1164); settings: higher = more signal; further: test concentration not given here
[14] = MM1S cell viability effects, profiling panel, calcein-AM fluorescence, 48 h, basal (AID 1165); settings: higher = more signal;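 further: viability of MM1S multiple myeloma cells under basal unstimulated conditions; test concentration not given here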
[15] = basal RPMI8226 viability, no added stimulus, profiling panel, cell-based, calcein-AM fluorescence, 48 h, PK04 Diversity Set (AID 1166); settings: RPMI8226 myeloma viability, higher = more signal;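 further: cells grown under basal conditions without added stimulus; test concentration not given here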
[16] = basal HepG2 mitochondrial membrane potential changes, profiling panel, cell-based, JC-1 fluorescence, 24 h, 100 nL compound (AID 1167); settings: higher = more signal; further: test concentration not given here
[17] = basal 3T3-L1 adipocyte mitochondrial potential changes, profiling panel, cell-based, JC-1 fluorescence, 3T3-L1 adipocytes, 24 h, 100 nL compound (AID 1168); settings: JC-1 mitochondrial fluorescence, higher = more signal, called active from +8 up or from −8 down; further: test concentration not given here
[18] = basal RPMI8226 mitochondrial membrane potential changes, profiling panel, cell-based, JC-1 fluorescence, 24 h, 100 nL compound (AID 1169); settings: RPMI8226 myeloma, JC-1 mitochondrial potential fluorescence, higher = more signal; further: test concentration not given here
[19] = basal MM1S mitochondrial membrane potential changes, profiling panel, cell-based, JC-1 fluorescence, 24 h, 100 nL compound (AID 1170); settings: higher = more signal; further: test concentration not given here
[20] = A549 lung cancer cell viability effects, profiling panel, resazurin fluorescence, 24 h, PK04 Diversity Set (AID 1171); settings: higher = more signal, called active from +8 up or from −8 down; further: test concentration not given here

Row | Structure (SMILES) | z-score [1] | composite z-score [2] | z-score [3] | z-score [4] | z-score [5] | z-score [6] | z-score [7] | z-score [8] | z-score [9] | z-score [10] | z-score [11] | z-score [12] | z-score [13] | z-score [14] | z-score [15] | z-score [16] | z-score [17] | z-score [18] | z-score [19] | z-score [20]
1 | CCOC(=O)[C@H]1C/C=C/C[C@H](C(=O)OCC)C(=O)O[C@H]2[C@@H](OC)O[C@H](CO)[C@@H](OC(=O)c3c(OC)cccc3OC)[C@@H]2OC1=O | -0.664 (inactive) | 0.446 | 13.5 (active) | 2.34 (inactive) | -0.083 (inactive) | 1.2 (inactive) | 0.122 | -3.32 (inactive) | -0.754 (inactive) | -3.76 | -4.24 | 0.125 | -4.96 | -3.3 | -4.09 | -3.48 | 0.154 (inactive) | -0.999 | -1.96 | -4.38 (inactive)
2 | CCOC(=O)C[C@H]1[C@H](OC(=O)c2ccc(C(=O)c3ccccc3)cc2)[C@@H](NC(=O)c2ccccc2)c2cc(OCCCO)ccc2N1C(=O)c1ccc2ccccc2n1 | 0.181 (inactive) | -0.328 | 2.66 (inactive) | 0.748 (inactive) | -0.2 (inactive) | 0.454 (inactive) | -0.0519 | -1.14 (inactive) | 0.923 (inactive) | 1.94 | 0.29 | -0.356 | 0.74 | 0.294 | -0.465 | 1 | 1.76 (inactive) | -0.517 | -0.386 | -0.142 (inactive)
3 | COC(=O)[C@@]1(Cc2ccc(OC)cc2)[C@H]2c3cc(C(=O)N4CCCC4)n(Cc4ccc(O)c(OC)c4)c3C[C@H]2CN1C(=O)c1ccccc1 | -0.703 (inactive) | 0.622 | 5.08 (inactive) | 0.722 (inactive) | 1.04 (inactive) | 0.739 (inactive) | 0.299 | -2.31 (inactive) | -4.7 (inactive) | -4.33 | -0.226 | 0.174 | 0.321 | 0.11 | -0.243 | 2.27 | -0.183 (inactive) | -0.221 | -0.933 | -1.47 (inactive)
4 | COc1cc2c(cc1OC)CN(C(=O)[C@H]1[C@@H]3C(=O)O[C@@H](c4ccccc4)[C@@H](c4ccccc4)N3[C@@H](c3ccc(O)cc3)[C@]13C(=O)Nc1ccc(C#CCCO)cc13)CC2 | 0.675 (inactive) | -0.147 | 1.06 (inactive) | 0.736 (inactive) | 1.15 (inactive) | 0.689 (inactive) | 0.503 | 1.38 (inactive) | -0.0637 (inactive) | 1.08 | 0.0351 | 1.04 | -0.162 | -0.233 | -1.46 | -1.46 | 0.292 (inactive) | -0.568 | 0.0874 | 0.125 (inactive)
5 | COc1cc2c(cc1OC)CN(C(=O)[C@@H]1[C@H]3C(=O)O[C@H](c4ccccc4)[C@H](c4ccccc4)N3[C@H](c3ccc(O)cc3)[C@@]13C(=O)Nc1ccccc13)CC2 | 2.38 (inactive) | 0.154 | 1.32 (inactive) | 0.216 (inactive) | -0.287 (inactive) | -1.28 (inactive) | 2.99 | 0.00476 (inactive) | -0.339 (inactive) | -0.19 | 1.62 | 1.45 | 1.01 | 0.0197 | -1.62 | -0.574 | 0.382 (inactive) | -1.08 | -0.404 | 1.6 (inactive)
6 | COC(=O)[C@@]1(Cc2ccc(OC)cc2)[C@H]2c3cc(C(=O)N4CCCC4)n(Cc4ccc(C)c(F)c4F)c3C[C@H]2CN1C(=O)c1ccccc1 | -0.548 (inactive) | 0.378 | 3.76 (inactive) | 0.233 (inactive) | 0.894 (inactive) | 1.08 (inactive) | 0.105 | 0.705 (inactive) | 1.23 (inactive) | -3.41 | 0.842 | 0.0891 | 0.682 | -1.59 | -2.66 | 3.41 | -0.411 (inactive) | -0.735 | -1.51 | -0.268 (inactive)
7 | C=CCOC(=O)[C@H]1[C@@H]2C(=O)O[C@@H](c3ccccc3)[C@@H](c3ccccc3)N2[C@@H](c2ccc(OCCOC(=O)[C@H]3C[C@H]4C(=O)N[C@@H](CCCC[N+](C)(C)C)C(=O)N4[C@H]3c3ccc(O)cc3)cc2)[C@]12C(=O)Nc1ccc(I)cc12 | -0.535 (inactive) | 0.275 | 3.9 (inactive) | 1.69 (inactive) | -3.16 (inactive) | 0.278 (inactive) | -0.519 | 0.595 (inactive) | 0.72 (inactive) | 0.895 | 0.191 | -0.113 | 0.837 | -0.233 | -0.661 | 0.239 | -0.672 (inactive) | 0.0674 | 0.17 | -0.0807 (inactive)
8 | NC(=O)NCC#Cc1ccc2c(c1)[C@]1(C(=O)N2)[C@H](C(N)=O)[C@H]2C(=O)O[C@H](c3ccccc3)[C@H](c3ccccc3)N2[C@@H]1c1ccc(O)cc1 | 0.0502 (inactive) | 1.73 | 0.271 (inactive) | 0.436 (inactive) | 0.471 (inactive) | 0.124 (inactive) | 0.226 | 0.122 (inactive) | -0.519 (inactive) | -0.479 | -0.851 | -0.842 | -0.848 | 0.201 | 0.375 | -1.73 | -0.344 (inactive) | -0.758 | -0.094 | 0.808 (inactive)
